Legend:
Assay in all cases: log2 ratio of Biotin-Ahx-Ub-VS probe labelling (compound/DMSO); higher = less target engagement, active = hit call of the paper (q ≤ 0.05, log2 ratio ≤ -1)
Settings in all cases: treatment time: 3 h
[1] = compound: CCC1N(CCc2sccc12)C(=O)CCl
Summary of the method: (§1)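 DUBs in HEK293T lysate were labelled with Biotin-Ahx-Ub-VS (0.5 µM final, 1 h) after a 3 h treatment with compound at 50 or 200 µM or with DMSO, done in triplicate on 495 µg of lysate per sample. NeutrAvidin-enriched proteins were digested with LysC and trypsin and run by diaPASEF LC-MS/MS. Median-normalised label-free quantities gave average base-two log ratios of compound to DMSO by unpaired t-test, restricted to proteins with at least 2 unique peptides.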

[2] = compound: CN1c2ccccc2C(CS1(=O)=O)NC(=O)CCl
Summary of the method: as §1

[3] = compound: Cl.ClCC(=O)N1CCc2ncncc2C1
Summary of the method: as §1

[4] = compound: Cl.Cn1ncc2C(CCCc12)NC(=O)CCl
Summary of the method: as §1

[5] = compound: ClCC(=O)NC1CCOc2ccccc12
Summary of the method: as §1

[6] = compound: ClCC(=O)NC1CCCc2ccccc12
Summary of the method: (§2)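 Average ratios of compound to vehicle were obtained by unpaired t-test. Beforehand, 495 µg samples of HEK293T lysate in buffer with protease inhibitors were treated in triplicate with compound over a concentration series or vehicle for 3 h, then with 0.5 µM final Biotin-Ahx-Ub-VS for 1 h. Labelled deubiquitinases were NeutrAvidin-enriched, digested and quantified label-free by diaPASEF LC-MS/MS in Spectronaut, normalised to the global median. Values are log2 and cover proteins with at least two unique peptides.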

[7] = compound: ClCC(=O)N[C@@H]1CCCc2ccccc12
Summary of the method: as §2

[8] = compound: ClCC(=O)N[C@H]1CCCc2ccccc12
Summary of the method: as §2

[9] = compound: CCC1N(CCc2cc(OC)c(Cl)cc12)C(=O)CCl
Summary of the method: as §1

[10] = compound: CCCC1N(CCc2cc(OC)c(OC)cc12)C(=O)CCl
Summary of the method: as §1

Measured: log2 ratio of Biotin-Ahx-Ub-VS probe labelling

FAM105A (UniProt Q9NUU6)
Sequence of UniProt Q9NUU6 (Q9NUU6 whole entry): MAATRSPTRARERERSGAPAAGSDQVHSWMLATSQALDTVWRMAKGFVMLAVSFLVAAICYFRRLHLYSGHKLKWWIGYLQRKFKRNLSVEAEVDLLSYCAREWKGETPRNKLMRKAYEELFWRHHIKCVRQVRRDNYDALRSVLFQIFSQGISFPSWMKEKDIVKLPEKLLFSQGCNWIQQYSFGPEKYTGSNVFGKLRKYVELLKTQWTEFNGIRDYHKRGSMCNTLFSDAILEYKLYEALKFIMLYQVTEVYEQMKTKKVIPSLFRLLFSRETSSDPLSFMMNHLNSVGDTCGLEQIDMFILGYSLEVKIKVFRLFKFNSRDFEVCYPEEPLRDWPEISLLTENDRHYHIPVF
inactive: [1]; compound concentration: 50uM -0.137 | [1]; compound concentration: 200uM -0.0129 | [2]; compound concentration: 50uM 0.0298 | [2]; compound concentration: 200uM 0.102 | [3]; compound concentration: 50uM -0.0634 | [3]; compound concentration: 200uM -0.355 | [4]; compound concentration: 50uM -0.00158 | [4]; compound concentration: 200uM -0.0665 | [5]; compound concentration: 50uM -0.0638 | [5]; compound concentration: 200uM -0.105 | [6]; compound concentration: 0.78uM 0.0819 | [6]; compound concentration: 1.56uM 0.102 | [6]; compound concentration: 3.13uM -0.00663 | [6]; compound concentration: 6.25uM 0.0556 | [6]; compound concentration: 12.5uM 0.00386 | [6]; compound concentration: 25uM -0.153 | [6]; compound concentration: 50uM 0.14 | [6]; compound concentration: 100uM -0.0653 | [6]; compound concentration: 200uM 0.157 | [7]; compound concentration: 0.78uM 0.0146 | [7]; compound concentration: 1.56uM 0.139 | [7]; compound concentration: 3.13uM 0.288 | [7]; compound concentration: 6.25uM 0.071 | [7]; compound concentration: 12.5uM -0.0354 | [7]; compound concentration: 25uM -0.00679 | [7]; compound concentration: 50uM 0.0826 | [7]; compound concentration: 100uM 0.0658 | [7]; compound concentration: 200uM -0.0519 | [8]; compound concentration: 0.78uM 0.122 | [8]; compound concentration: 1.56uM -0.0166 | [8]; compound concentration: 3.13uM 0.227 | [8]; compound concentration: 6.25uM 0.317 | [8]; compound concentration: 12.5uM 0.0169 | [8]; compound concentration: 25uM 0.0586 | [8]; compound concentration: 50uM -0.064 | [8]; compound concentration: 100uM 0.0853 | [8]; compound concentration: 200uM 0.091 | [9]; compound concentration: 50uM 0.0998 | [9]; compound concentration: 200uM -0.0916 | [10]; compound concentration: 50uM -0.253 | [10]; compound concentration: 200uM -0.175

COPS5 (UniProt Q92905)
Sequence of UniProt Q92905 (Q92905 whole entry, looked up): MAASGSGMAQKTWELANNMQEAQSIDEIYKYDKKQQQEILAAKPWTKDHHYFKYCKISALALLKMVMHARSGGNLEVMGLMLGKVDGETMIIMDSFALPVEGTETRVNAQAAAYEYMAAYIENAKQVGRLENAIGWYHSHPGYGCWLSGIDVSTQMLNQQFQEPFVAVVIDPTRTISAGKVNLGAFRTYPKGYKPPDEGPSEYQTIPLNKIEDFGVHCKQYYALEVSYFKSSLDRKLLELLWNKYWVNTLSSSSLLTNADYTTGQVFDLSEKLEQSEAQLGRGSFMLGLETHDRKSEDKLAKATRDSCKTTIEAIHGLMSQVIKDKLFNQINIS
inactive: [1]; compound concentration: 50uM -0.164 | [1]; compound concentration: 200uM 0.0997 | [2]; compound concentration: 50uM -0.182 | [2]; compound concentration: 200uM 0.168 | [3]; compound concentration: 50uM -0.296 | [3]; compound concentration: 200uM -0.179 | [4]; compound concentration: 50uM -0.177 | [4]; compound concentration: 200uM -0.131 | [5]; compound concentration: 50uM 0.175 | [5]; compound concentration: 200uM -0.0253 | [6]; compound concentration: 0.78uM 0.0364 | [6]; compound concentration: 1.56uM -0.0289 | [6]; compound concentration: 3.13uM -0.0264 | [6]; compound concentration: 6.25uM 0.0604 | [6]; compound concentration: 12.5uM -0.134 | [6]; compound concentration: 25uM -0.0881 | [6]; compound concentration: 50uM -0.183 | [6]; compound concentration: 100uM -0.315 | [6]; compound concentration: 200uM -0.041 | [7]; compound concentration: 0.78uM -0.237 | [7]; compound concentration: 1.56uM -0.152 | [7]; compound concentration: 3.13uM -0.15 | [7]; compound concentration: 6.25uM 0.209 | [7]; compound concentration: 12.5uM -0.0611 | [7]; compound concentration: 25uM -0.26 | [7]; compound concentration: 50uM -0.29 | [7]; compound concentration: 100uM -0.155 | [7]; compound concentration: 200uM 0.052 | [8]; compound concentration: 0.78uM -0.209 | [8]; compound concentration: 1.56uM 0.0351 | [8]; compound concentration: 3.13uM -0.059 | [8]; compound concentration: 6.25uM -0.0717 | [8]; compound concentration: 12.5uM 0.171 | [8]; compound concentration: 25uM 0.148 | [8]; compound concentration: 50uM -0.0575 | [8]; compound concentration: 100uM 0.0499 | [8]; compound concentration: 200uM -0.0918 | [9]; compound concentration: 50uM 0.0938 | [9]; compound concentration: 200uM 0.311 | [10]; compound concentration: 50uM -0.111 | [10]; compound concentration: 200uM 0.0826

UniProt Q9P2H5
Sequence of UniProt Q9P2H5 (Q9P2H5 whole entry): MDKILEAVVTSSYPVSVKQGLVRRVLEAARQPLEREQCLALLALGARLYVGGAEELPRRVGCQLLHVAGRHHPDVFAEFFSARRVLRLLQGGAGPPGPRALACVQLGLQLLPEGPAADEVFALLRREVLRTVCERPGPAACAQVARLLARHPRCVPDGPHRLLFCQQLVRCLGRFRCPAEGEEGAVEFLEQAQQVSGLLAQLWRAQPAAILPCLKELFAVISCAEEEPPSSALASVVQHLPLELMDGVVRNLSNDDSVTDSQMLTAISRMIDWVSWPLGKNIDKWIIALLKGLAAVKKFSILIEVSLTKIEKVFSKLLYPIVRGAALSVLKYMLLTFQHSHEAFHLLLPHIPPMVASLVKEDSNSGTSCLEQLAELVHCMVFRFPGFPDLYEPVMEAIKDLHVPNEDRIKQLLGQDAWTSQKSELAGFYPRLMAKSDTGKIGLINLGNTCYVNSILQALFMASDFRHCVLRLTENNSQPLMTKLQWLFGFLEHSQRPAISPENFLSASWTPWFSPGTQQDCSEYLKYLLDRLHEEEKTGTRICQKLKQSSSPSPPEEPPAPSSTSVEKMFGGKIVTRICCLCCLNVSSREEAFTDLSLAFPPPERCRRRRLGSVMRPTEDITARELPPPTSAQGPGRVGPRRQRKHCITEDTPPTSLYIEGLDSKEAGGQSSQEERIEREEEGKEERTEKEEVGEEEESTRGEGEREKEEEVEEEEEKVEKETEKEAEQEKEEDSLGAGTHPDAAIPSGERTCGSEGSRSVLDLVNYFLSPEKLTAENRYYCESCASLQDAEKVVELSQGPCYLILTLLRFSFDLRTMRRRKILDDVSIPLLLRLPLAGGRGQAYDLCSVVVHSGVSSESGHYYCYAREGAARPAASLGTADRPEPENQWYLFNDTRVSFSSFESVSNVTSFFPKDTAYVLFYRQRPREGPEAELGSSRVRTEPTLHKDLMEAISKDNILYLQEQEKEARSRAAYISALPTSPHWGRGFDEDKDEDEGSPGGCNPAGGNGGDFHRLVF
inactive: [1]; compound concentration: 50uM -0.0377 | [1]; compound concentration: 200uM 0.00874 | [2]; compound concentration: 50uM -0.392 | [2]; compound concentration: 200uM -0.0291 | [3]; compound concentration: 50uM -0.175 | [3]; compound concentration: 200uM -0.43 | [4]; compound concentration: 50uM 0.0391 | [4]; compound concentration: 200uM 0.177 | [5]; compound concentration: 50uM -0.286 | [5]; compound concentration: 200uM -0.188 | [6]; compound concentration: 0.78uM -0.0934 | [6]; compound concentration: 1.56uM -0.117 | [6]; compound concentration: 3.13uM -0.133 | [6]; compound concentration: 6.25uM -0.0237 | [6]; compound concentration: 12.5uM -0.00833 | [6]; compound concentration: 25uM -0.293 | [6]; compound concentration: 50uM -0.0682 | [6]; compound concentration: 100uM -0.133 | [6]; compound concentration: 200uM -0.168 | [7]; compound concentration: 0.78uM -0.164 | [7]; compound concentration: 1.56uM -0.0308 | [7]; compound concentration: 3.13uM -0.0316 | [7]; compound concentration: 6.25uM -0.151 | [7]; compound concentration: 12.5uM -0.2 | [7]; compound concentration: 25uM -0.0579 | [7]; compound concentration: 50uM 0.05 | [7]; compound concentration: 100uM -0.00994 | [7]; compound concentration: 200uM -0.0974 | [8]; compound concentration: 0.78uM 0.0582 | [8]; compound concentration: 1.56uM -0.146 | [8]; compound concentration: 3.13uM -0.121 | [8]; compound concentration: 6.25uM -0.0964 | [8]; compound concentration: 12.5uM -0.172 | [8]; compound concentration: 25uM -0.164 | [8]; compound concentration: 50uM -0.0898 | [8]; compound concentration: 100uM -0.0993 | [8]; compound concentration: 200uM 0.0345 | [9]; compound concentration: 50uM 0.132 | [9]; compound concentration: 200uM -0.452 | [10]; compound concentration: 50uM -0.52 | [10]; compound concentration: 200uM -0.532

UniProt Q5T2D3
Sequence of UniProt Q5T2D3 (Q5T2D3 whole entry): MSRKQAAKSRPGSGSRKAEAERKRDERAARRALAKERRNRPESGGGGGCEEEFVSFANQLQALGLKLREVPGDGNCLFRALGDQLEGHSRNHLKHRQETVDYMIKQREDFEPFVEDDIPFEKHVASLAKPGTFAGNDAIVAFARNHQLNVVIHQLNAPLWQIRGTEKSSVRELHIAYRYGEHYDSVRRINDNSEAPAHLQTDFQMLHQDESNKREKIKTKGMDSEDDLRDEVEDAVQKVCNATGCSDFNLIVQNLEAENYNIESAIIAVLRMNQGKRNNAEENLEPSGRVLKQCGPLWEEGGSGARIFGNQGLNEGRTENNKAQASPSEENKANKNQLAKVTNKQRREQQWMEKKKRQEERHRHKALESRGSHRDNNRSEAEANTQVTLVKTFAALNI
inactive: [1]; compound concentration: 50uM -0.152 | [1]; compound concentration: 200uM -0.102 | [2]; compound concentration: 50uM -0.294 | [2]; compound concentration: 200uM -0.292 | [3]; compound concentration: 50uM -0.0797 | [3]; compound concentration: 200uM -0.274 | [4]; compound concentration: 50uM -0.136 | [4]; compound concentration: 200uM 0.135 | [5]; compound concentration: 50uM -0.0283 | [5]; compound concentration: 200uM -0.137 | [6]; compound concentration: 0.78uM -0.198 | [6]; compound concentration: 1.56uM -0.0928 | [6]; compound concentration: 3.13uM -0.11 | [6]; compound concentration: 6.25uM -0.192 | [6]; compound concentration: 12.5uM -0.113 | [6]; compound concentration: 25uM 0.0408 | [6]; compound concentration: 50uM -0.0723 | [6]; compound concentration: 100uM -0.0612 | [6]; compound concentration: 200uM -0.179 | [7]; compound concentration: 0.78uM -0.153 | [7]; compound concentration: 1.56uM -0.131 | [7]; compound concentration: 3.13uM -0.0877 | [7]; compound concentration: 6.25uM -0.0936 | [7]; compound concentration: 12.5uM -0.0592 | [7]; compound concentration: 25uM -0.125 | [7]; compound concentration: 50uM -0.234 | [7]; compound concentration: 100uM -0.0551 | [7]; compound concentration: 200uM -0.296 | [8]; compound concentration: 0.78uM -0.237 | [8]; compound concentration: 1.56uM -0.21 | [8]; compound concentration: 3.13uM -0.232 | [8]; compound concentration: 6.25uM -0.0509 | [8]; compound concentration: 12.5uM 0.00779 | [8]; compound concentration: 25uM -0.0485 | [8]; compound concentration: 50uM 0.0602 | [8]; compound concentration: 100uM 0.0541 | [8]; compound concentration: 200uM -0.193 | [9]; compound concentration: 50uM 0.0656 | [9]; compound concentration: 200uM -0.0849 | [10]; compound concentration: 50uM -0.315 | [10]; compound concentration: 200uM -0.497
